Hit rate of the full screen: of about 48,000 compounds, about 13,000 (27%) showed an effect of 50% or more. The list shows a part of the results.
system: Wolbachia pipientis; test: Anti-Wolbachia Cell-Based Screen; assay type: functional; design: scale not given: in the data most compounds retested in dose-response had high values; conditions: 5 µM

Compound | Percent Effect [%]
Cn1cccc1C(CNC(=O)c1ccc(F)cc1F)N1CCCCCC1 (stereo not drawn) | 2.493
Cc1cc(C(C)NC(=O)Cn2nc(C)c3ccccc3c2=O)c(C)o1 (stereo not drawn) | -1.65
c1cc(CN2CCc3nc(N4CCOCC4)nc(NC4CC4)c3C2)co1 | 2.456
O=C(N1CCOCC1)N1CCOC[C@H](Oc2ccc(C(F)(F)F)cc2)C1 | -17.33
COc1cc(C)nc(N2CCN(C(=O)CN(C)C3CC3)CC2)n1 | -6.068
CS(=O)(=O)N1CCCCCC1C1CCN(Cc2nc(C3CC3)no2)CC1 (stereo not drawn) | -7.435
Cc1ccc(C(=O)N2C[C@@H]3CC[C@H](C2)N(Cc2ccccc2)C3)cn1 | 101.3
CCc1nc(C2CCCN2C(=O)CCNS(C)(=O)=O)no1 (stereo not drawn) | 1.725
Cc1ncnc2c1CCN(C(=O)c1ccncc1)CC2.O=C(O)C(F)(F)F | -2.654
CCSc1nc(N)c(NC(=O)c2ccc(OC)c(OC)c2)c(=O)[nH]1 | -7.588
Cc1cc(F)c(S(=O)(=O)N(C)CCn2cccn2)cc1F | -6.407
CC1CCCN(C(=O)CNC(=O)c2ccoc2)C1 (stereo not drawn) | 104.6
CN(C)C(=O)c1cccc(CCNc2ccccc2S(C)(=O)=O)c1 | -12.66
O=C(O)C(F)(F)F.O=C1CCC2(CCCN(Cc3ccccc3F)C2)N1CC1CC1 (stereo not drawn) | -58.45
COc1ncc(C2(O)CCN(Cc3ccccc3O)CC2)c(OC)n1 | -6.313
CCN1CCN(S(=O)(=O)c2ncn(C)c2Cl)CC1 | 25.01
COc1ccc(NC(=O)CSc2ccc3nncn3n2)c(OC)c1 | 116.1
COCc1ccc(C(=O)N2CC[C@H](O)[C@@H](n3ccnc3)CC2)cc1 | 113.2
Cl.O=C(NCc1ccc(Cl)cc1)N1CCN(CC(O)C2CC2)CC1 (stereo not drawn) | 116
CCC(C)Nc1ccc2c(c1)C1(CCOCC1)C(=O)N2c1ccccc1 (stereo not drawn) | 13.06
CC/C=C(/C)C(=O)N1CCN(C2=NCC(C)S2)CC1 (stereo not drawn) | -1.897
c1ccc(N2CCCC(c3nc(-c4cccnn4)no3)C2)nc1 (stereo not drawn) | -11.75
Cc1cnn(CCNCC(=O)NC(C)c2ccc3c(c2)OCCO3)c1 (stereo not drawn) | 97.89
O=C(CCn1cccn1)N1C[C@@H]2CC[C@H](C1)N(Cc1ccccn1)C2=O | 2.815
COCCCNC(=O)CN1CCCC1c1c(C)nn(C)c1Cl (stereo not drawn) | -2.309
CN(CCCc1n[nH]c(N)c1C#N)C(=O)Nc1cc(Cl)cc(Cl)c1 | 9.984

Compound | Percent Effect [%]
CCOc1ccc(Cl)c(C(=O)N2CCN(CC(O)CC)CC2)n1 (stereo not drawn) | 92.51
CN(Cc1ccco1)C(=O)[C@@]12CNC[C@@H]1CN(C1CCCC1)C2 | -1.971
O=C(CNC(=O)c1cnc2ccccc2c1O)NCCn1ccnc1 | -3.022
O=C(c1ccc(=O)[nH]c1)N1CCC(Oc2cccc(C(F)(F)F)c2)CC1 | -22.64
Cc1ccc2c(c1)C(NCc1nnc3n1CCCCC3)CCCO2 (stereo not drawn) | -29.11
CNC(=O)C1CCN(c2ncnc3c2CCN(C(=O)C2CC2)C3)C1 (stereo not drawn) | -3.996
CCN(Cc1ccc(C#N)cc1F)C(=O)CN(C)CC(N)=O | -8.702
O=C(NCCC(=O)N1CCCc2ccccc21)c1c(O)cc(F)cc1F | 3.729
Cc1cccc(-n2nc(CC(C)C)nc2CS(C)(=O)=O)c1 | 2.26
O=C(CCc1ccccc1)N1CCN(C(=O)c2ccc[nH]2)CC1 | 0.009024
COc1ccc(C(=O)N2CCCC(n3cncn3)C2)nn1 (stereo not drawn) | 89.87
CNc1nc2c(c(C(=O)N3CCCC3)n1)CN(C(=O)c1cccs1)CC2 | 93.6
CN(CCOc1cccc(Cl)c1)Cc1nnc(C(C)(C)C)o1 | -19.16
COc1ccccc1CN1C(=O)O[C@@H]2CN(C(C)C)C[C@@H]21 | 11.8
Cc1ccsc1C(=O)N1CCC2(CC(N(C)c3ccncn3)C2)C1 (stereo not drawn) | 125
Cc1noc(C)c1CN1CC[C@H](OCC2CC2)[C@@H](Cc2ccccc2)C1 | -6.774
Cc1ccc2nc(C(=O)N3CCC(CCn4cccn4)CC3)cn2c1 | -8.837
COc1ccc(CCC2CCCCN2)cc1.Cl (stereo not drawn) | 100.4
Cc1ccc(F)c(OC2CCCN(c3cnn(C)c3)C2=O)c1 (stereo not drawn) | -6.274
N#Cc1ccc(C2CC(=O)Nc3c2cnn3C2CCCC2)cc1 (stereo not drawn) | 11.66
CCC(CNC(=O)c1cc(CC(C)C)nn1C)N(C)CC (stereo not drawn) | -16.5
CC(C)CN1CCCC1c1ccc(C(=O)Nc2cc[nH]n2)s1 (stereo not drawn) | 6.388
CN1CCN(C(=O)c2cc(NC(=O)c3ccccc3)n(C)n2)CC1 | 103.5
Cc1cc(C)nc(N2CCC(OCCN3CCCCC3)C2)n1 (stereo not drawn) | 5.961
O=c1cc(Cn2ccnc2)nc2n1CCCN(S(=O)(=O)C1CC1)C2 | 102.1
O=C(c1ccco1)N1CCc2c(nc(-c3ccncc3)[nH]c2=O)C1 | 13.85

Compound | Percent Effect [%]
COc1c(CNC2CCc3cc(F)ccc32)c(C(C)C)nn1C (stereo not drawn) | 97.63
CCNC(=O)CN1CCN(c2ccnc3c(F)ccc(F)c23)CC1 | 11.86
CC(C)(O)CSCCNC(=O)c1cc(F)ccc1F | 5.192
CCOC(=O)[C@]12CCCN(Cc3nccs3)C[C@H]1CN(C(C)C)C2.O=C(O)C(F)(F)F.O=C(O)C(F)(F)F | -10.51
NC(=O)N1CCCN(CCc2nc(-c3cccc(Cl)c3)no2)CC1 | 5.099
c1cnnc(N2CCCC(NCc3nc(-c4ccsc4)no3)C2)c1 (stereo not drawn) | -5.717
Cc1n[nH]c(C)c1CCCN(C)Cc1c[nH]nc1-c1ccc(F)cc1 | -0.8434
COc1cccc(-c2n[nH]c3c2CN(C(=O)c2cc(C)n(C)n2)CC3)c1 | -0.6407
CO[C@@H]1CC[C@H]2[C@H]1OCCN2C(=O)COc1ccc(C)cc1 | 102.2
CC(C)C(=O)N1CCC12CCCN(C(=O)c1ccccc1)C2 (stereo not drawn) | -15.79
CCOCCN1CCN(C(C)C(=O)Nc2ccnn2C(C)C)CC1 (stereo not drawn) | -7.106
Cc1nc(C(=O)NC2CCN(CCOc3ccc(Br)cc3)CC2)cs1 | 6.734
Cc1csc(CN2CCn3c(COc4cccnc4)cnc3C2C)n1.O=C(O)C(F)(F)F.O=C(O)C(F)(F)F (stereo not drawn) | 106.1
CCCc1nc(C(C)(C)NC(=O)C2CC(=O)N(CC3CC3)C2)no1 (stereo not drawn) | -6.715
CCN(Cc1cccc(F)c1)Cn1nc(C)c2c(C)onc2c1=O | 123.6
Cc1ncsc1CCN(C)Cc1cc2n(n1)CCN(Cc1ncc[nH]1)C2 | 0.3121
CN(C)C(=O)N1CCCC(C(=O)N(C)Cc2cnc(N)nc2)C1 (stereo not drawn) | 11.15
COc1nn(C)cc1C(=O)N1CCC(c2nnc(C3CC3)o2)CC1 | 8.567
O=C(c1ccc(SC(F)(F)F)cc1)N1CCOCC1c1ncon1 (stereo not drawn) | -6.89
CCCNC(=O)NCc1nc(C)c(C)o1 | -5.382
CN(Cc1ccc(Br)o1)C(=O)Nc1cccnc1 | 14.31
Cc1nc(CN2CCCCC2Cn2cccn2)nc2ccccc12 (stereo not drawn) | -7.431
CC(C)COC(=O)N1CCCN(C(=O)c2ccnc(N(C)C)c2)CC1 | 6.425
CCN(CC)S(=O)(=O)N1CCCN(CC2CCCO2)CC1 (stereo not drawn) | 96.25
c1cnnc(N2CCCC2CNCc2nnc(C3CC3)o2)c1 (stereo not drawn) | -1.218
CCc1nc2n(n1)CCCC2NC(=O)Nc1cc(OC)ccc1C (stereo not drawn) | 24.05

Compound | Percent Effect [%]
N#CC1CCCN(c2ncnc3c2CCN(Cc2ccccc2)CC3)C1 (stereo not drawn) | 115
Cc1cc(C)n(CC2CCCN2CCS(=O)(=O)c2ccccc2)n1 (stereo not drawn) | -8.876
COCCN1CCCn2cnc(CNC3CCCC3)c2C1.Cl.Cl | -22.39
Cc1ccsc1C(=O)NC1CCN(c2cnn(C)c2)C1=O (stereo not drawn) | -14.12
CS(=O)(=O)N1CC[C@]2(O)CCN(c3ccnc(N)n3)C[C@@H]2C1 | -18.71
C[S+]([O-])c1ccc(NC(=O)Cc2cccnc2)cc1F (stereo not drawn) | 6.367
CCN1CCCC(c2c(-c3ccccc3)ncn2CCCO)C1 (stereo not drawn) | -4.818
Cc1ccccc1C(=O)N1CC2(COC(C)(C)OC2)C1 | -1.566
O=C(c1ncn2c1CNS(=O)(=O)c1ccccc1-2)N1CCOCC1 | -11.97
CC(C)C(=O)N1CCCC(c2cc(C(F)F)n3ncnc3n2)C1.Cl (stereo not drawn) | -4.51
O=C(N1CCCC(n2cncn2)C1)C1(c2cccc(F)c2)CC1 (stereo not drawn) | 123
CC(C)C(Sc1nnnn1C1CC1)C(=O)NCc1cccnc1 (stereo not drawn) | 0.8079
O=C(CN1CCCC(c2ccc(C(=O)O)cc2)C1)NC1CC1 (stereo not drawn) | -9.643
COc1cc(-c2cc(=O)[nH]cn2)cc(OC)c1OC | 108.3
O=C(c1cccc2c1OCO2)N1CCCC1c1noc(C2CC2)n1 (stereo not drawn) | -8.169
FC(F)Oc1ccc(NCc2nc(C3CC3)no2)c(OC(F)F)c1 | 6.863
COc1ccc(OC)c(-n2cnnc2CN)c1 | -14.69
CCCc1cc(C(=O)NC(COC)c2ccnn2C)no1 (stereo not drawn) | 98.08
CCCc1nc(C(=O)NCc2cccnc2-n2cncn2)cs1 | -5.546
Clc1ccc2[nH]c3c(c2c1)CCCC3c1nn[nH]n1 (stereo not drawn) | 91.29
O=S(=O)(NCCSc1nncn1C1CC1)c1ccccc1 | 13.46
CCc1cnc(C)nc1N1CCN(C(N)=O)CC1 | -3.33
Cc1n[nH]c(C)c1CCC(=O)N[C@@H]1CCC[C@@H](Oc2ccccc2)[C@@H]1O | 124.4
COc1ccc(CCC(=O)N2CCCC(n3cncn3)C2)cc1 (stereo not drawn) | 106.9
CC(C)CC(C)NCc1cccnc1N1CCN(c2ccccn2)CC1 (stereo not drawn) | -4.161
